# About 83,000 compounds went through this panel and 20% of them were active in at least one assay; those are over-represented in the sample as a whole.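 In brief: 96-well plates, 48 h treatment, single concentration, percent growth endpoint.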 A number with no mark means an inactive call. Calls of active or inactive are those of the source. Rule for the calls: active = growth percent below 10; inactive = the rest.
# System: HL-60(TB) leukemia
# Test: NCI-60 one-dose screen, 48 h (100 = growth as untreated, 0 = no growth, -100 = all killed)
# Details: 10 µM unless noted
row,SMILES,growth
1,Cc1ccccc1-c1cc(-c2ccc(Br)s2)[nH]c(=O)c1C#N,82%
2,Cc1nc2sc(C(=O)Nc3cccc(Br)c3C)c(N)c2cc1C(O)c1ccccc1 (stereo not given),-46.6% (active)
3,Fc1ccc(NC(=S)c2ccccc2)cc1,102%
4,O=C(Nc1ccc(Cl)c(Cl)c1)OCc1ccco1,32.1%
5,NCCNc1nc2ccc(F)cc2c2c(=O)c3cc(F)ccc3sc12,21.2%
6,NS(=O)(=O)c1ccc(-n2nc(-c3ccc(Cl)cc3)c3ccccc3c2=O)cc1,95.2%
7,COc1ccc(C2=NN(C(C)=O)C(c3ccc(Oc4ccnc5cc(Cl)ccc45)c(OC)c3)C2)cc1 (stereo not given),78.4%
8,Cc1noc(C)c1-c1ccc2nc(NC(=O)[C@H]3CCN(C#N)C3)cn2c1,95.9%
9,CC1(C)CNC(=O)N1,101%
10,CCCOC(=O)N[C@H]1CCc2c(Cl)c(OC)c(OC)c(OC)c2-c2ccc(SC)c(=O)cc21,-36% (active)
11,CNC(=O)c1cccc2cc(Oc3ccnc4cc(OCC5(N)CC5)c(OC)cc34)ccc12,91.6%
12,COc1ccc(-c2cc(-c3cc(OC)c(OC)c(OC)c3)c(C#N)c(=O)n2CCCCC(=O)O)cc1,103%
13,O=C(Nc1ccncc1)C(=O)c1cn(S(=O)(=O)c2ccc(F)cc2)c2ccccc12,0.498% (active)
14,Fc1cc(-c2nnc3n2NC(=Nc2ccc(Cl)cc2)CS3)c(Cl)cc1Cl,94.1%
15,C[C@@H](Nc1cc(F)cc(F)c1)c1cc(C(=O)N(C)C)cc2c(=O)cc(N3CCOCC3)oc12,40.9%
16,CN1c2ccccc2[C@]2(Cc3ccccc3)Cc3ccccc3N[C@H]12,94.7%
17,COC(=O)[C@]12CC[C@@H](C(C)=O)[C@@H]1[C@H]1CC[C@@H]3[C@@]4(C)C/C(=C/c5cccnc5)C(=O)C(C)(C)[C@@H]4CC[C@@]3(C)[C@]1(C)CC2,-2.67% (active)
18,C(=N\Nc1ncnc2sc3c(c12)CCNC3)/c1cccc2ccccc12,99.1%
19,CCOC(=O)C1=CSC2=NC3=C(CCC/C3=C\c3cc(OC)c(OC)c(OC)c3)C(c3cc(OC)c(OC)c(OC)c3)N12 (stereo not given),51.5%
20,CCn1cc(C(=O)O)c(=O)c2cc(F)c(N3CCN(S(=O)(=O)c4ccc(Cl)cc4Cl)CC3)cc21,-51.7% (active)

row,SMILES,growth
1,CC1(C)CCC(C)(C)NC(=S)N1,89.3%
2,Cc1nc(Sc2nc3ccc([N+](=O)[O-])cc3s2)sc1C,-41.7% (active)
3,COC(=O)c1oc2c(C(C)=O)c(OCCCN(C)C)ccc2c1C,75.3%
4,Cn1cc(-c2nc(-c3cn(C)c4ncccc34)cs2)c2ccccc21,28.4%
5,N=C(N)c1ccc(-c2ccc(-c3ccc(F)cc3)s2)s1,-57.6% (active)
6,COc1cc(OC)cc(-c2ccc(-c3ccc(C(=N)N)o3)o2)c1,4.66% (active)
7,COc1ccc(/C=C(/c2ccccc2)[N+](=O)[O-])cc1,-28.6% (active)
8,O=C1Nc2ccccc2/C1=C\c1ccccc1O,75.2%
9,COc1ccc(N2CCN(CC(=O)N3CCN(c4nnc(-c5ccc(Cl)cc5)c(-c5ccc(Cl)cc5)n4)CC3)CC2)cc1,-19.9% (active)
10,COc1ccc2c(CCCCC(c3ccccc3)c3ccccc3)c3[n+](cc2c1OC)CCc1cc2c(cc1-3)OCO2,-35.5% (active)
11,OC1CSSC1Cn1cnc2c(Nc3ccc(OCc4cccc(F)c4)c(Cl)c3)ncnc21 (stereo not given),-29.3% (active)
12,COc1cccc(C2CC(=O)Nc3cc4c(cc32)CCC4)c1OC (stereo not given),10.4%
13,CC(C)C(C(=O)NCCN1CCOCC1)N1C(=O)/C(=C/c2ccc(Br)cc2)SC1=S (stereo not given),101%
14,Oc1c(-c2cc(C(F)(F)F)[nH]n2)cc(Cl)c(OCc2ccc(Cl)cc2)c1-c1ccc(Cl)c(C(F)(F)F)c1,-10.8% (active)
15,CCCCCCCCCCC[C@@H](C[C@H]1OC(=O)[C@H]1CCCCCC)OC(=O)[C@@H](CC(C)C)NC=O,-3.28% (active)
16,O=C1/C=C/[C@@H](O)[C@@H]2C[C@@H](O)C[C@H]2/C=C/CCC[C@H](CO)O1,-25.4% (active)
17,C=CCc1c2c(c(OC)c3ccoc13)C(=O)/C(=C/c1ccccc1OC)O2,68.8%
18,O=CN(SSN(C=O)C1CCCCC1)C1CCCCC1,77.2%
19,CCCC(c1nnnn1C1CCCCC1)N1CCN(C(=O)c2ccco2)CC1 (stereo not given),12.6%
20,Cc1cc(C)n(C(=O)c2nn(-c3ccc(Cl)cc3)cc2O)n1,39.8%

# Reference: PubChem BioAssay (NCI)
